Measured values taken from PubChem BioAssay AID1259311 (ICCB-Longwood Screening Facility, Harvard Medical School, 2017).
Where “and” joins values, the source holds several entries; their conditions need not be identical. Identical values can stand only once. About 1,100 (0.33%) of roughly 330,000 compounds were called active. The entries come from a sample that favours actives as a whole. Unmarked numbers belong to inactive results. Cut-off read from the data, not from the text of the source: active = inhibition above about 85%; inactive = the rest.

Experiment: growth inhibition of S. aureus RN4220, primary screen, OD600 (AID 1259311);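 note: plate controls were untreated cells for no effect and reference antibiotic for full effect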
Details: OD600, 16 h, hits give high values

SMILES	inhibition
O=C(Cc1ncc(C(F)(F)F)cc1Cl)Nc1cccc(Br)c1	-2.16%
O=C1C(=O)N(CC2COc3ccccc3O2)c2ccccc21 (stereo not given)	5.32%
O=C(CC(O)(C(F)(F)F)C(F)(F)F)Nc1ccc(Cl)c(Cl)c1	100% (active)
C1=CC2CCN(Cc3ccccc3)Cc3cccc(c32)C1 (stereo not given)	4.59%
CC(Oc1ccc2ccccc2c1)C(=O)NNC(=S)NC(=O)c1ccco1 (stereo not given)	92.3% (active)
CC(=NNC(=O)c1nnn(-c2nonc2N)c1CSc1ccc(C)cc1)c1ccco1	4.06%
COc1ccc(C=NNc2ccc([N+](=O)[O-])cc2S(=O)(=O)N2CCN(C)CC2)cc1	-2.66%
COc1ccc(CCN2C(=O)CSC2=NNC(=O)c2cccs2)cc1OC	2.01%
COc1ccc(C(C)=NOCC(=O)N2CC3(C)CC2CC(C)(C)C3)cc1 (stereo not given)	4.12%
O=S(=O)(NCc1ccccn1)c1ccc(Br)s1	8.79%
Cc1cc(C)n(C(=O)C(C#N)=NNc2cc(Cl)cc(Cl)c2)n1	99.6% (active)
CN(C)C=Nc1sc2c(c1C#N)CC(C)(C)NC2(C)C	2.77%
Cc1c(CCOC(=O)CC23CC4CC(CC(C)(C4)C2)C3)sc[n+]1Cc1ccc([N+](=O)[O-])cc1	100% (active) and 99.7% (active)
Cc1ccc(C=NNC(=O)CSc2nc3ccccc3c(=O)n2-c2ccccc2)s1	-0.0121%
Cc1ccc(C(=O)NNC(=O)C(C)Oc2ccc3ccccc3c2)o1 (stereo not given)	0.442%
CC(=O)c1cccc(NC(=O)C2COc3ccccc3O2)c1 (stereo not given)	4.71%
COc1cccc(C=NNC(=O)CSCC(=O)Nc2ccccc2)c1O	3.38%
CC(CC(=O)Nc1ccc([N+](=O)[O-])cc1)=NNC(=O)C1CC12CCC2 (stereo not given)	3.47%
Cc1nnc(SCC(=O)Nn2cnnc2)s1	2.92%
O=C(Nc1nnc(-c2ccco2)o1)c1ccc(S(=O)(=O)N2CCOCC2)cc1	1.85%

SMILES	inhibition
N#C/C(=C/c1ccc(Cl)cc1)NC(=O)c1ccccc1	-6.37%
Cc1c(CCO)sc[n+]1CC(=O)OC12CC3CC(CC(C3)C1)C2	4.95%
COc1ccc(S(=O)(=O)N2CCN(c3ncnc4c(-c5ccccc5)nsc34)CC2)cc1	4.04%
CC(NC(=O)c1nc[nH]c1C(=O)N(C)Cc1ccccc1)C(=O)OC(C)(C)C (stereo not given)	2.94%
COC(=O)[C@]1(CC(C)C)NC(c2ccc(-c3ccc(F)cc3)c(OC)c2)C2C(=O)N(C)C(=O)C21 (stereo not given in full)	-2.27%
O=C(NN=Cc1c[nH]c2ccccc12)c1[nH]c2ccc(Br)cc2c1-c1ccccc1	86.5% (active)
CCOC(=O)C=c1sc(=Cc2c(OCC)ccc3ccccc23)c(=O)n1CC(=O)NCC1CCCO1 (stereo not given)	-2.12%
CC(C(O)c1ccccc1)N(C)C(=O)CCc1ccccc1 (stereo not given)	0.814%
Cc1ccc(OCC(=O)NNC(=S)NCc2ccccc2)cc1	3.38%
COc1ccc(CC(O)=C(C#N)c2nc3ccccc3[nH]2)cc1OC	-2.45%
COc1ccccc1NC(=O)c1ccc2nc(N3C(=O)CCC3=O)sc2c1	2.05%
CCCOc1ccc(NC=CC(=O)C(C)(C)C)cc1	7.56%
O=C(NC1CC1)C1=CC(C2CC2)CC(OCCCCO)O1 (stereo not given)	6.8% and 1.82%
O=C(Nc1nnc(C2COc3ccccc3O2)o1)c1ccc(F)cc1 (stereo not given)	98.2% (active)
C#CCOCCOCCOCCNc1nc(N2CCN(C(=O)C(CCCCN)n3cc(CCC(=O)O)nn3)CC2)nc(N2CCN(C(=O)C(C(C)O)n3cc(CCCCN)nn3)CC2)n1 (stereo not given)	-0.306%
COc1c(N2CCN(C(=S)Nc3ccccc3F)C(C)C2)c(F)cc2c(=O)c(C(=O)O)cn(C3CC3)c12 (stereo not given)	99.8% (active)
Cc1cccc(NC(=NS(=O)(=O)c2ccccc2)c2ccccc2)n1	-0.262%
O=C1CS/C(=N/N=Cc2ccncc2)N1	2.12%
O=C(NN=Cc1c[nH]c2ccccc12)c1ccc(O)c(O)c1	-0.918%
CCCc1ccc(OCC(=O)NNC(=S)NC(=O)c2ccco2)cc1	102% (active)

SMILES	inhibition
CCc1ccc(NC(=O)c2ccc(Cn3cc([N+](=O)[O-])cn3)cc2)cc1	18.3%
CCOc1cc(C=NO)ccc1OCc1ccccc1F	7.66%
O=C1C=C(c2ccc3ncccc3c2)CC(c2ccc(F)cc2)C1 (stereo not given)	-2.12%
CC1COc2ccccc2N1C(=O)c1ccc(F)cc1 (stereo not given)	1.99%
Cc1c(NC(=O)C(=O)C=C(O)c2ccccc2)c(=O)n(-c2ccccc2)n1C	-0.817%
CCNc1nc(NCC)nc(NN=Cc2ccc(O)c(OC)c2)n1	4.03%
COc1ccc(C2CC(=O)C=C(c3ccc(C)cc3)C2)cc1 (stereo not given)	5.1%
CCCCC1CC1C(NC(=O)c1ccccc1)c1ccccc1C(F)(F)F (stereo not given)	9.97%
Cn1c(SCC(=O)NN=Cc2ccc([N+](=O)[O-])s2)nnc1-c1ccccc1	94.9% (active)
COC(=O)C(C=NOCc1ccc([N+](=O)[O-])cc1)NC(=O)c1cccc(Cl)c1 (stereo not given)	-3.78%
Cc1cc(C)cc(C(=O)NC2C(=O)N3C(C(=O)O)=C(CSc4nnc(C)s4)CSC23)c1 (stereo not given)	99.5% (active)
O=C(NN=Cc1cccc(OCC(=O)N2CCCC2)c1)C(=O)Nc1ccccc1F	5.07%
COC(=O)C1=C(C(=O)OC)C2Nc3ccccc3[C@@]23CC(C(=O)OC)N(C(=O)c2cccs2)C3=N1 (stereo not given in full)	2.73%
COc1ccc(-c2nnc(NC(=O)CS(=O)(=O)c3ccc(Cl)cc3)o2)c(OC)c1	3.79%
COc1cccc(C2=CC(=O)CC(c3ccc4c(c3)OCO4)C2)c1OC (stereo not given)	4.85%
COc1cccc(C(=O)NCC(=O)NN=Cc2c(C)[nH]c3ccccc23)c1	4.11%
Cc1cccc(NC(=S)NN=C(c2ccccc2)C(C)C)c1	-4.52%
FC(F)(F)c1cccc(NC(=S)Nc2cccc(Cl)c2)c1	100% (active)
O=S(=O)([N-]c1nc2ccccc2nc1-[n+]1ccc(Cc2ccccc2)cc1)c1ccc(Br)s1	94.6% (active)
O=C(O)C(c1ccccc1)N1C(=O)/C(=C\c2ccc(-c3cccc(Cl)c3)o2)SC1=S (stereo not given)	95.5% (active)
